Results from article PMC5540273 (PLoS ONE, 2017).
Where two headings read alike, the source gives them in different places.

Tests used:
Conditions in all cases: n = 1
NDR1 = tested on: T1, NDR1
T1 construct: gene STK38

NDR2 = tested on: NDR2
NEK10 = tested on: NEK10
NEK11 = tested on: NEK11
NEK1 = tested on: NEK1
NEK2 = tested on: NEK2
NEK3 = tested on: NEK3
NEK4 = tested on: NEK4
NEK5 = tested on: NEK5
NEK6 = tested on: NEK6
[1] = concentration: 1 μM, replicates: in singlicate
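Also: KINOMEscan kinase panel screen.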

Cc1csc(-c2nc(Nc3ccncc3)c3ccccc3n2)n1 [GW869640]
%Inh (NDR1; [1]): 27% | %Inh (NDR2; [1]): 25% | %Inh (NEK10; [1]): 17% | %Inh (NEK11; [1]): 9% | %Inh (NEK1; [1]): 0% | %Inh (NEK2; [1]): 0% | %Inh (NEK3; [1]): 19% | %Inh (NEK4; [1]): 28% | %Inh (NEK5; [1]): 0% | %Inh (NEK6; [1]): 4%

CN1C(=O)C(Nc2ccc(Cl)c(C(=O)O)c2)=C(c2ccc(Cl)cc2)C1=O [SB-404290]
%Inh (NDR1; [1]): 0% | %Inh (NDR2; [1]): 1% | %Inh (NEK10; [1]): 0% | %Inh (NEK11; [1]): 30% | %Inh (NEK1; [1]): 0% | %Inh (NEK2; [1]): 5% | %Inh (NEK3; [1]): 0% | %Inh (NEK4; [1]): 21% | %Inh (NEK5; [1]): 0% | %Inh (NEK6; [1]): 0%

Cc1cc(NCC(c2ccccc2)c2ccccc2)nc(NCc2ccc(C(F)(F)F)cc2)n1 [GW497681]
%Inh (NDR1; [1]): 10% | %Inh (NDR2; [1]): 16% | %Inh (NEK10; [1]): 0% | %Inh (NEK11; [1]): 0% | %Inh (NEK1; [1]): 0% | %Inh (NEK2; [1]): 0% | %Inh (NEK3; [1]): 0% | %Inh (NEK4; [1]): 0% | %Inh (NEK5; [1]): 0% | %Inh (NEK6; [1]): 0%

Cc1cccc(-c2cc(Nc3ccncc3)c3ccccc3n2)n1 [GSK223675]
%Inh (NDR1; [1]): 0% | %Inh (NDR2; [1]): 0% | %Inh (NEK10; [1]): 0% | %Inh (NEK11; [1]): 0% | %Inh (NEK1; [1]): 0% | %Inh (NEK2; [1]): 0% | %Inh (NEK3; [1]): 17% | %Inh (NEK4; [1]): 0% | %Inh (NEK5; [1]): 0% | %Inh (NEK6; [1]): 0%

CC(=O)Nc1nc2cnc(Nc3cc(NC(=O)c4cccc(CCC#N)c4)ccc3C)nc2s1
%Inh (NDR1; [1]): 0% | %Inh (NDR2; [1]): 22% | %Inh (NEK10; [1]): 13% | %Inh (NEK11; [1]): 0% | %Inh (NEK1; [1]): 0% | %Inh (NEK2; [1]): 2% | %Inh (NEK3; [1]): 7% | %Inh (NEK4; [1]): 0% | %Inh (NEK5; [1]): 0% | %Inh (NEK6; [1]): 14%

Nc1nc(-c2nccs2)c(-c2ccnc3ccccc23)s1 [GW693542]
%Inh (NDR1; [1]): 17% | %Inh (NDR2; [1]): 30% | %Inh (NEK10; [1]): 19% | %Inh (NEK11; [1]): 12% | %Inh (NEK1; [1]): 0% | %Inh (NEK2; [1]): 0% | %Inh (NEK3; [1]): 4% | %Inh (NEK4; [1]): 0% | %Inh (NEK5; [1]): 3% | %Inh (NEK6; [1]): 0%

Cn1ccc2ncnc(Oc3ccc(Nc4nc5ccccc5[nH]4)cc3)c21
%Inh (NDR1; [1]): 0% | %Inh (NDR2; [1]): 10% | %Inh (NEK10; [1]): 0% | %Inh (NEK11; [1]): 0% | %Inh (NEK1; [1]): 0% | %Inh (NEK2; [1]): 0% | %Inh (NEK3; [1]): 0% | %Inh (NEK4; [1]): 99.9% | %Inh (NEK5; [1]): 0% | %Inh (NEK6; [1]): 0%

CS(=O)(=O)c1ccc(-c2nc3n(c2-c2ccncc2)CCC3)cc1 [SKF-105942]
%Inh (NDR1; [1]): 19% | %Inh (NDR2; [1]): 0% | %Inh (NEK10; [1]): 17% | %Inh (NEK11; [1]): 0% | %Inh (NEK1; [1]): 0% | %Inh (NEK2; [1]): 15% | %Inh (NEK3; [1]): 58% | %Inh (NEK4; [1]): 22% | %Inh (NEK5; [1]): 1% | %Inh (NEK6; [1]): 0%

Cl.Oc1ccc(-c2nc(-c3ccccc3)[nH]c2-c2ccncc2)cc1 [SB-428218]
%Inh (NDR1; [1]): 12% | %Inh (NDR2; [1]): 5% | %Inh (NEK10; [1]): 9% | %Inh (NEK11; [1]): 24% | %Inh (NEK1; [1]): 0% | %Inh (NEK2; [1]): 3% | %Inh (NEK3; [1]): 15% | %Inh (NEK4; [1]): 29% | %Inh (NEK5; [1]): 6% | %Inh (NEK6; [1]): 0%

Cc1cccc(-c2nc(Nc3cccc(C(N)=O)c3)c3ccccc3n2)n1 [GW876019]
%Inh (NDR1; [1]): 9% | %Inh (NDR2; [1]): 0% | %Inh (NEK10; [1]): 12% | %Inh (NEK11; [1]): 0% | %Inh (NEK1; [1]): 6% | %Inh (NEK2; [1]): 0% | %Inh (NEK3; [1]): 28% | %Inh (NEK4; [1]): 0% | %Inh (NEK5; [1]): 12% | %Inh (NEK6; [1]): 0%

COC(=O)c1c(-c2ccccc2)c2cc(C(=O)O)ccc2c(=O)n1Cc1ccccc1
%Inh (NDR1; [1]): 2% | %Inh (NDR2; [1]): 0% | %Inh (NEK10; [1]): 9% | %Inh (NEK11; [1]): 0% | %Inh (NEK1; [1]): 22% | %Inh (NEK2; [1]): 0% | %Inh (NEK3; [1]): 31% | %Inh (NEK4; [1]): 0% | %Inh (NEK5; [1]): 0% | %Inh (NEK6; [1]): 0%

Cc1cccc(-c2nc(C)cc(Nc3ccncc3)n2)n1 [GSK257997]
%Inh (NDR1; [1]): 7% | %Inh (NDR2; [1]): 0% | %Inh (NEK10; [1]): 27% | %Inh (NEK11; [1]): 0% | %Inh (NEK1; [1]): 0% | %Inh (NEK2; [1]): 0% | %Inh (NEK3; [1]): 0% | %Inh (NEK4; [1]): 0% | %Inh (NEK5; [1]): 20% | %Inh (NEK6; [1]): 0%

COc1cc2ncnc(Nc3ccc4nc(-c5ccccc5)[nH]c4c3)c2cc1OC.Cl [GW282450]
%Inh (NDR1; [1]): 17% | %Inh (NDR2; [1]): 0% | %Inh (NEK10; [1]): 14% | %Inh (NEK11; [1]): 2% | %Inh (NEK1; [1]): 0% | %Inh (NEK2; [1]): 0% | %Inh (NEK3; [1]): 0% | %Inh (NEK4; [1]): 4% | %Inh (NEK5; [1]): 29% | %Inh (NEK6; [1]): 0%

COc1ccccc1-c1ccc2c(NC(=O)C3CC3)n[nH]c2n1 [SB-711239]
%Inh (NDR1; [1]): 8% | %Inh (NDR2; [1]): 0% | %Inh (NEK10; [1]): 11% | %Inh (NEK11; [1]): 33% | %Inh (NEK1; [1]): 0% | %Inh (NEK2; [1]): 22% | %Inh (NEK3; [1]): 0% | %Inh (NEK4; [1]): 6% | %Inh (NEK5; [1]): 0% | %Inh (NEK6; [1]): 4%

CCn1c(-c2ccccn2)nc2cnccc21 [SB-736398]
%Inh (NDR1; [1]): 6% | %Inh (NDR2; [1]): 0% | %Inh (NEK10; [1]): 26% | %Inh (NEK11; [1]): 39% | %Inh (NEK1; [1]): 100% | %Inh (NEK2; [1]): 0% | %Inh (NEK3; [1]): 12% | %Inh (NEK4; [1]): 10% | %Inh (NEK5; [1]): 0% | %Inh (NEK6; [1]): 0%

COC(=O)c1c(-c2ccccc2)c2cc(OC)ccc2c(=O)n1Cc1ccccc1
%Inh (NDR1; [1]): 0% | %Inh (NDR2; [1]): 3% | %Inh (NEK10; [1]): 0% | %Inh (NEK11; [1]): 0% | %Inh (NEK1; [1]): 7% | %Inh (NEK2; [1]): 9% | %Inh (NEK3; [1]): 16% | %Inh (NEK4; [1]): 11% | %Inh (NEK5; [1]): 0% | %Inh (NEK6; [1]): 0%

O=C(Nc1n[nH]c2nc(-c3nccs3)c(Br)cc12)C1CC1 [SB-742251]
%Inh (NDR1; [1]): 0% | %Inh (NDR2; [1]): 0% | %Inh (NEK10; [1]): 0% | %Inh (NEK11; [1]): 48% | %Inh (NEK1; [1]): 0% | %Inh (NEK2; [1]): 0% | %Inh (NEK3; [1]): 8% | %Inh (NEK4; [1]): 21% | %Inh (NEK5; [1]): 10% | %Inh (NEK6; [1]): 0%

Cc1ccc(NC(=O)Nc2cccc(C(F)(F)F)c2)cc1 [GSK955403]
%Inh (NDR1; 1 µM): 15% | %Inh (NDR2; 1 µM): 17% | %Inh (NEK10; 1 µM): 24% | %Inh (NEK11; 1 µM): 0% | %Inh (NEK1; 1 µM): 7% | %Inh (NEK2; 1 µM): 3% | %Inh (NEK3; 1 µM): 5% | %Inh (NEK4; 1 µM): 0% | %Inh (NEK5; 1 µM): 0% | %Inh (NEK6; 1 µM): 0%
